H9c2 protect: modulators protecting cardiomyocytes from myocardial damage | H9c2 cardiomyocytes, H2O2 injury protection, ATPLite, 2 h | protection from H2O2 cell death, % at 20 µM | 0.63% of 360,000 active;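 active means compounds giving at least 50% protection of heart cells from peroxide-induced death in the single-dose screen, raw or plate-pattern-corrected value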;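 further: 0% = DMSO wells with peroxide and 100% = DMSO wells without peroxide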
aDG glyco act: alpha-DG glycosylation activation; Pro5-aDG cells, alpha-DG glycosylation AlphaScreen (IIH6); 0% Pro5, 100% B10-LARGE cell signal; activation, % at 10 µM; 0.22% of 360,000 active; AID 624168;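 active means activation of at least 8% versus controls, or a plate z-score of at least 8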;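 further: Pro5 are CHO cells carrying HIG-tagged alpha-DG that lacks glycosylation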
ARNT TACC3 PPI: disrupts binding between human ARNT and TACC3. Q9Y6A5. AlphaScreen His-ARNT PAS-B/GST-TACC3 binding, luminescence; TACC3 fragment carries E629A point mutation. inhibition, % at 9.99 µM. 0.66% of 390,000 active. AID 623870;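 active means mean inhibition of replicates at least 50% and at least half of replicates each reaching 50%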;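 further: 0% = complete ARNT plus TACC3 wells and 100% = ARNT alone without TACC3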
Vif imaging: blocks HIV Vif function. HEK293T cells, Vif self-association by quenched fluorescence, imaging, 24 h. inhibition, % at 7.49 µM. 0.35% of 340,000 active. AID 602346; in the data active means inhibition above about 50%, passing the limit was not always enough
Glyco luc inh: N-linked glycosylation inhibition; 0.23% of 360,000 active; AID 588692; D54 ERlucT glycosylation luciferase reporter, 24 h; percent of 100 nM tunicamycin response; reporter increase, % at 12.5 µM;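 active means mean luciferase reporter signal, scaled so untreated is 0 and the glycosylation-blocking control 100, at or above a set limit in every replicate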;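 further: luciferase carries N-glycosylation sites so blocking glycosylation raises the light; 0% = median of neutral control wells and 100% = median of 100 nM tunicamycin wells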
Numbers without * were called inactive; · = not tested or not shown; + = active, no number. Hits are enriched below; roughly 1.7% of the tested compounds scored in any of these assays.

SMILES	H9c2 protect	aDG glyco act	ARNT TACC3 PPI	Vif imaging	Glyco luc inh
Cc1ccccc1-c1cnc2c(c1)C(=O)N([C@H](C)CO)C[C@@H](C)[C@H](CN(C)CC1CCOCC1)O2	·	·	-7	·	·
CN1c2ccc(-c3ccc(C#N)cc3)cc2[C@@H]2[C@@H](CCN2C(=O)CN2CCOCC2)[C@@H]1CO	·	·	3	·	·
C[C@H](CO)N1C[C@H](C)[C@H](CN(C)Cc2ccc(C(F)(F)F)cc2)Oc2ccc(NC(=O)c3ccncc3)cc2C1=O	·	·	0	·	·
NC(=O)c1ccc(NC(=O)COC(=O)c2c3c(nc4ccccc24)/C(=C\c2cccs2)CCC3)cc1	54*	-1	0	-3	1
c1ccc(-c2nc(-n3ccnc3)nc(-n3ccnc3)n2)cc1	74*	0	3	-2	27*
CC1CCC2C(=O)N(c3ccc(C(=O)Oc4cccc5cccnc45)cc3)C(=O)C2C1 (stereo not given)	-4	1	49*	-2	2
Cc1ccc(S(=O)(=O)Nc2ccc3c(c2)C(=O)N([C@H](C)CO)C[C@@H](C)[C@@H](CN(C)C(=O)Nc2ccccc2)OCCCC[C@H](C)O3)cc1	·	·	2	·	·
COc1ccccc1C(=O)Nc1cccc(C(=O)c2ccccc2)c1	6	0	-3	1	-3
CCOc1ccc2c(C)c(C(=O)O)oc2c1OCC	3	0	-5	55*	2
CC(OC(=O)Cc1n[nH]c(=O)c2ccccc12)C(=O)Nc1cc(Cl)cc(Cl)c1 (stereo not given)	56*	1	6	7	-1
CN1CCc2cc3c(c4c2[C@H]1[C@H](O)c1ccccc1-4)OCO3	6	0	34	-4	33*
COc1ccc(C(C)=NNC(=O)c2cccc(S(=O)(=O)N3CCCC3)c2)cc1	3	0	-1	-13	0
O=c1cc(O)n(C2CCCCCC2)c(=O)[nH]1	1	0	+	-9	-1
CCOC(=O)c1c(NC(=O)COC(=O)CCNS(=O)(=O)c2ccccc2)sc(C(=O)NC)c1C	8	0	7	2	1
CCc1ccc(CCC(=O)Nc2nnc(C)s2)o1	6	0	-9	55*	-3
NC(=O)c1ccc(Oc2cccc3cccnc23)c([N+](=O)[O-])c1	7	0	-7	3	2
O=C(CCC(=O)N1CCOCC1)Nc1ccc(Cl)c(Cl)c1	-1	0	-4	·	·
Cc1noc(C)c1NC(=O)N(C)C[C@@H]1Oc2c(NC(=O)c3ccc(-c4nccs4)cc3)cccc2C(=O)N([C@H](C)CO)C[C@H]1C	·	·	31*	·	·
COc1cc(/C=C2\COC/C(=C\c3ccc(O)c(OC)c3)C2=O)ccc1O	53*	0	-4	19	-12
CCOc1ccc(OCC(=O)NCc2n[nH]c(=O)c3ccccc23)cc1	45	1	-5	-3	0
Cc1ccc(C(=O)Nc2cc(S(=O)(=O)N3CCOCC3)ccc2N2CCCC2)cc1	5	0	-4	0	45*
c1ccc(-c2nn3c(-c4ccco4)nnc3s2)nc1	81*	0	8	18	4
C[C@H]1CN([C@@H](C)CO)C(=O)c2cccc(NS(=O)(=O)c3cccs3)c2O[C@@H]1CN(C)Cc1ccc(-c2ccccc2)cc1	·	·	5	·	·
CCCCc1c(-c2cccc(OC)c2)ncn1CCc1ccccc1OC	·	0	·	·	·
COc1ccc(-c2nnc(SCC(=O)NCc3cccs3)n2C)cc1	2	0	19	-5	0
SMILES	H9c2 protect	aDG glyco act	ARNT TACC3 PPI	Vif imaging	Glyco luc inh
CCC(=O)Nc1ccc2c(c1)C(=O)N(C)[C@H]1CC[C@@H](CC(=O)NC3Cc4ccccc4C3)O[C@@H]1CO2	·	·	-22	·	·
CC(=NNC(=S)N(Cc1ccccn1)Cc1ccccn1)c1cnccn1	44	0	64*	8	-13
Cc1ncc(CO)c2cc(C(=O)Nc3ccccc3Cl)c(=Nc3cccc(C(N)=O)c3)oc12	61*	0	0	1	7
O=C(CNC(=O)c1cccc(Br)c1)N/N=C/c1cc(Br)cc(Br)c1O	59*	0	16	-2	3
CN1C(=O)c2cc(NC(=O)c3cccc(F)c3)ccc2OC[C@H]2O[C@H](CC(=O)Nc3ccccc3)CC[C@@H]21	·	·	4	·	·
COc1cc(-c2coc3c(C(=O)NCc4ccc(OC)c(OC)c4)cccc23)ccc1O	-13	1	·	-33	91*
CC(C)(C)c1ccc(C(=O)N/N=C/c2ccccn2)cc1	37	0	41	-3	8
Cc1noc(C)c1NC(=O)Nc1cccc2c1O[C@@H](CN(C)S(=O)(=O)c1cccs1)[C@@H](C)CN([C@H](C)CO)C2=O	·	·	-12	·	·
CCCCCCCCCCCCCCCCCCNc1ccn(C2OC(COP(=O)(O)OCC3OC(n4cc(F)c(=O)[nH]c4=O)CC3O)C(O)C2O)c(=O)n1 (stereo not given)	-2	0	-21	12	35*
c1ccc(Cn2nnnc2C(c2ccccc2)N2CCN(c3nc4ccccc4s3)CC2)cc1 (stereo not given)	2	1	-2	-3	0
O=C1C=C(Nc2cccnc2)c2ccccc2C1=O	-18	3	35*	2	-10
C[C@H](NC(=O)c1nc[nH]c1C(=O)N[C@@H](C)C(=O)OCc1ccccc1)C(=O)OCc1ccccc1	7	0	6	68*	3
Cc1cc2c(cc1S(=O)(=O)N1CCN(c3ccc(Cl)cc3)CC1)OCCN2C	-11	0	9	-5	-2
O=c1c2c(-c3ccccc3)csc2nc2c3ccccc3c(NCCN3CCOCC3)nn12	-37	0	74*	10	20
O=C(NCCCN1CCOCC1)c1cc(-c2cccs2)on1	0	0	1	-1	46*
O=C(N/N=C/c1ccc(Cl)cc1)c1sccc1OCc1ccc(F)cc1	-18	0	4	16	33*
CCCNC(=O)N[C@@H]1CC[C@H](CCn2cc(C3CCCCC3)nn2)O[C@@H]1CO	·	·	-11	·	·
O=C(NC[C@@H]1[C@@H](c2ccccc2)[C@@H](CO)N1Cc1ccccn1)C1CC1	·	·	23	·	·
C[C@H]1O[C@@H](n2cc(F)c(=O)[nH]c2=O)[C@H](O)[C@@H]1O	-3	0	-1	15	0
COc1ccc(CSc2cccc3cccnc23)cc1[N+](=O)[O-]	2	0	45*	-3	-1
CCOC(=O)c1c(NC(=O)COC(=O)Cc2n[nH]c(=O)c3ccccc23)sc(C(=O)NC)c1C	106*	0	-2	6	0
COc1ccc(NC(=S)N(Cc2cccnc2)Cc2cc3cc(OC)c(OC)cc3[nH]c2=O)cc1	66*	0	2	-1	-3
Cc1cccc(/C=N/NC(=O)c2ccc(NC(=O)c3ccccc3C)cc2)n1	27	0	11	5	-2
